Experimental findings from PubChem BioAssay AID449739 (Vanderbilt High Throughput Screening Facility, 2010) are described below.

Hit rate of the full screen: of about 100,000 compounds, about 4,200 (4.2%) were called active. The full list was thinned out, with actives kept by preference. Values without a mark were called inactive.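 Rule for the calls: active = single-dose well whose peak fluorescence ratio is a statistical outlier from its plate by either plate-standardised score or position-corrected B-score; inactive = the rest.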

The target in this experiment is Voltage-dependent T-type calcium channel subunit alpha-1H (Homo sapiens) (UniProt O95180). Put plainly: Cav3.2 calcium influx blockers – cell-based, Fluo-4 calcium fluorescence, FDSS, MLSMR library, primary screen (AID 449739). Particulars: Cav3.2-expressing cells, at 10 µM, hits give low values.
Chain of Voltage-dependent T-type calcium channel subunit alpha-1H (Homo sapiens) (O95180 whole entry, looked up): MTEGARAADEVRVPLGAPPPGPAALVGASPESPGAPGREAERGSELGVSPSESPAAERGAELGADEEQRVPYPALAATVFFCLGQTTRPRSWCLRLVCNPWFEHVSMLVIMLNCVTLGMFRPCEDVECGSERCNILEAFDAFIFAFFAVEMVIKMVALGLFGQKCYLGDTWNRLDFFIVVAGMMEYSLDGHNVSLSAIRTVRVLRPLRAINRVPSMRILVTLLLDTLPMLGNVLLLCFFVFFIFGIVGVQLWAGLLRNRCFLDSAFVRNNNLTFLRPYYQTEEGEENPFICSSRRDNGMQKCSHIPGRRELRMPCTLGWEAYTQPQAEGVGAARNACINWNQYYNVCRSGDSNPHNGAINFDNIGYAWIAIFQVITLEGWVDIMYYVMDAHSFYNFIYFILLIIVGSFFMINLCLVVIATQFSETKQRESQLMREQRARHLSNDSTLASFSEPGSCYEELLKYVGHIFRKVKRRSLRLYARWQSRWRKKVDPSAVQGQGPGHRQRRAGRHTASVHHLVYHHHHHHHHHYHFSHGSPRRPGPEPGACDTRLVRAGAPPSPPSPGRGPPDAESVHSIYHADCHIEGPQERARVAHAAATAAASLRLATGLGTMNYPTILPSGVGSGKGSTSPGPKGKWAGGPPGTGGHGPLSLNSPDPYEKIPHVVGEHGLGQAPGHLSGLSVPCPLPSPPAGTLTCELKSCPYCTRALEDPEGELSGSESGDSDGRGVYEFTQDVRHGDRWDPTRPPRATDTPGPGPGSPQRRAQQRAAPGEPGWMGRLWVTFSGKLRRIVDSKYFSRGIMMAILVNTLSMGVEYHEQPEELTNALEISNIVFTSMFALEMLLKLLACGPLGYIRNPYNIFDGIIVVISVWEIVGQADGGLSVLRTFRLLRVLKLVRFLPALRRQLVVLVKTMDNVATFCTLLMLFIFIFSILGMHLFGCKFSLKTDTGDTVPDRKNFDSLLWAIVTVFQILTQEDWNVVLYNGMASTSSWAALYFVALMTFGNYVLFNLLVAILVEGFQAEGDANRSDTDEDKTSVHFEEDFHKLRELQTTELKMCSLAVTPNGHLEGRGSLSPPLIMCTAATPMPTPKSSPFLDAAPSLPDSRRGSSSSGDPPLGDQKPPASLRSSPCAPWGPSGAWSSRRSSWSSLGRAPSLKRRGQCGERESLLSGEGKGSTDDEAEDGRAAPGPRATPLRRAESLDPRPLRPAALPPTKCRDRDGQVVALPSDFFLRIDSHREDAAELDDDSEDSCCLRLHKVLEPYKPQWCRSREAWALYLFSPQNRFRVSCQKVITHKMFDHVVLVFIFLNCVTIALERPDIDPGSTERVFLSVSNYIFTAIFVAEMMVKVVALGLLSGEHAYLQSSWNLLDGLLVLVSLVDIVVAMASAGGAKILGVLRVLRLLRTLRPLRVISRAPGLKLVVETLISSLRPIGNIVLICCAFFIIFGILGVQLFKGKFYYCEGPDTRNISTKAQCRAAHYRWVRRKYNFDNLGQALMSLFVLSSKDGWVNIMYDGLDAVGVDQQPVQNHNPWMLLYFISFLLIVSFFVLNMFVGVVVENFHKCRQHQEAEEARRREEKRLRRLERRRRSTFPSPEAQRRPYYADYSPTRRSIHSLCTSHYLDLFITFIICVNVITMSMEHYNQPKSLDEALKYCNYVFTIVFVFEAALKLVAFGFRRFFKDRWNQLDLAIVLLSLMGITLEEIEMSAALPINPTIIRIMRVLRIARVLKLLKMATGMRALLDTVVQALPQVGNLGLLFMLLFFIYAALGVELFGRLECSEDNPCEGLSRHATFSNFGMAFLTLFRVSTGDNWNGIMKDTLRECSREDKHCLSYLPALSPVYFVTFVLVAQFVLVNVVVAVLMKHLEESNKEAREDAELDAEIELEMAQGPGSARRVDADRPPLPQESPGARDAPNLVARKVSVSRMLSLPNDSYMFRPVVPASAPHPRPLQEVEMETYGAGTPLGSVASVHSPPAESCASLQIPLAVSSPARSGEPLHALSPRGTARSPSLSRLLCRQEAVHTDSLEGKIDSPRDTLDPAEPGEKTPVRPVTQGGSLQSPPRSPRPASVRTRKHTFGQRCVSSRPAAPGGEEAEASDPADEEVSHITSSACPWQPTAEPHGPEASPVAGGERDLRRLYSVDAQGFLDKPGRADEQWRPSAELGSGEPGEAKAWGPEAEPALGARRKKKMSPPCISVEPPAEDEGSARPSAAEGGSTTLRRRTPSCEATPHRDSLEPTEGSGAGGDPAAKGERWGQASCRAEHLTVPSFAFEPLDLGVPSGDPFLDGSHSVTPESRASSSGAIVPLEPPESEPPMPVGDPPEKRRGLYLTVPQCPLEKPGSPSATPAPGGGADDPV
Regarding `CCOc1cc(-c2noc(CCC(=O)N3CCOCC3)n2)ccc1OC`, the B-score is 0.164. With `COc1ccc(NC(=O)CSc2nc(NS(=O)(=O)c3ccc(C)cc3)cc(=O)[nH]2)cc1` the figure was -6.39 (active).

With `O=C(CN1CCOCC1)Nc1ccccc1`, the B-score is -0.393. With `CCOc1ccc(C(=O)NC2CCN(C(=O)Nc3ccccc3OC)CC2)cc1` the figure was 1.41. On to `COc1cccc(/C=N/NC(=O)c2cccc([N+](=O)[O-])c2)c1OS(=O)(=O)c1ccc(C)cc1`, for which the B-score is -6.01 (active). The result for `CCCCN1C(N)=NC[C@@H]1CC1CCCCC1` reads 0.078. With `O=C(Cc1ccc(S(=O)(=O)N2CCCC2)s1)NC1CCCCCC1` the figure was 0.271; with `O=C(O)/C=C/C(=O)Nc1ccc(F)cc1F`, 0.769.

Take `O=C1c2ccccc2S(=O)(=O)N1CC(O)Cn1c2ccccc2c2ccccc21` (stereo not drawn): the B-score was -5.05 (active).

On to `CC(C)NC(=O)NCCCCCCS(C)=O` (stereo not drawn), for which the B-score is 0.449. The result for `O=C(Cc1ccc2c(c1)CCCC2)Nc1ccccc1Cl` reads -0.144; that for `CCOc1ccc(C(=O)Nc2cc(OC)ccc2OC)cc1`, -0.483; that for `O=C(NCc1ccco1)c1ccc(Cn2c(=O)c3sccc3n(Cc3ccc(F)cc3)c2=O)cc1`, -3.42 (active). The result for `COC(C[C@@H]1O[C@@H]1C(=O)[C@H](C)OCc1ccccc1)OC` reads -0.00689; that for `O=C(NCC(=O)N(Cc1cccs1)C(C(=O)NC1CCCCC1)c1ccco1)c1cccs1` (stereo not drawn), -6.73 (active); that for `COc1ccc(OC)c2sc(NC(=O)C3COc4ccccc4O3)nc12` (stereo not drawn), -4.42 (active).

As to `CCCSc1nc2c(c(=O)[nH]c(=O)n2C)n1CCc1ccccc1`, the B-score was -0.0804. The result for `O=C(CN1C(=O)NC2(CCCC2)C1=O)Nc1ccc(F)c(F)c1F` reads 0.274. With `COc1cc(NC(=O)c2cncc(-c3ccc(C#N)cc3)c2)cc(C(=O)Nc2cccc(C(F)(F)F)c2)c1`, the B-score is 0.721.

In the case of `C[C@@H]1CC[C@]2(O[C@@H](CCO)C[C@H](O)[C@H]2O)O1`, the B-score was 0.111.

Regarding `FC(F)(F)c1nc2ccccc2nc1N/N=C/c1ccc(Cl)cc1`, the B-score is -0.00807. With `N=c1n(Cc2ccc(Cl)cc2)c2ccccc2n1CC(O)c1ccco1` (stereo not drawn) the figure was -3.51 (active); with `COc1cc2c(cc1O)[C@H](Cc1ccc(Oc3cc(C[C@@H]4NCCc5cc(OC)c(O)cc54)ccc3O)cc1)NCC2`, 0.142.

Turning to `CCCC(=O)Nc1c(O)c2ccccc2[nH]c1=O`, the B-score was -0.361. The result for `CNC(=O)c1ccc2nc(NC(C)=O)sc2c1` reads 1.09; that for `CC(C)N(c1ccccc1)c1ncnc(NCCC(=O)O)c1[N+](=O)[O-]`, 0.156; that for `CN1CCN(C(CNS(=O)(=O)c2cccs2)c2cccnc2)CC1` (stereo not drawn), -0.131. As for `Cc1ccccc1-c1nnc(SCC(=O)NCc2ccc3c(c2)OCO3)n1C`, the B-score was 0.345. The result for `Cc1ccc(Cn2c(NC(=O)c3ccco3)nc3ccccc32)cc1` reads 1.58; that for `O=C(CCCn1c(SCC(=O)c2ccc(F)cc2)nc2ccccc2c1=O)NCc1ccco1`, -2.82.

With `Cn1cc([N+](=O)[O-])c(C(=O)Nc2ccc3c(c2)OCCO3)n1`, the B-score is 0.353. Take `COC(C[C@@H](O)[C@H](C)[C@H](O)COCc1ccccc1)OC`: the B-score was 0.321. The result for `Cn1c(C(=O)N2CCC(C(N)=O)CC2)cc2c(=O)n(C)c3ccccc3c21` reads 0.0764; that for `CCOc1cccc(C(=O)Nc2cnn(Cc3ccccc3)c2)c1`, -0.985; that for `COc1ccc(OC)c(C(=O)c2coc3ccc(OC)cc23)c1`, -3.61 (active). The result for `COC(=O)c1ccc(NC(=O)CN(c2ccc(C)cc2)S(=O)(=O)c2c(C)n[nH]c2C)cc1` reads -2.02; that for `O=C(CCCCn1c(=O)[nH]c2ccccc2c1=O)NCc1ccc2c(c1)OCO2`, -0.0333. The result for `Cc1nc2c(C(=O)NCc3ccc4c(c3)OCO4)c[nH]n2c(=O)c1Cc1ccccc1F` reads -5.22 (active); that for `CCOC(=O)/C=C/CN(C(=O)OC(C)(C)C)S(=O)(=O)N1CC=CC1`, 0.152.

With `CC(C)NC(=O)C(=O)NCCCOC(C)C`, the B-score was 0.568.

Take `CC(C)(C)C(=O)Nc1ccc(C(=O)N/N=C/c2ccccc2OC(=O)c2ccc(Cl)cc2Cl)cc1`: the B-score was -2.74.

Regarding `C/C(=N\NC(=O)c1ccccc1C)c1ccc(N2CCOCC2)cc1`, the B-score is -0.0283. The result for `O=C1C(=O)N(CCN2CCOCC2)C(c2ccccn2)/C1=C(/O)c1ccc(Cl)cc1` (stereo not drawn) reads -0.156; that for `Cc1cc2nc(C)n(CCCNC(=O)Nc3ccccc3)c2cc1C`, -1.52.

With `O=C(C1=C[C@H](c2ccc(C(F)(F)F)cc2)C[C@H](OCc2ccc(CO)cc2)O1)N1CCN(Cc2ccccc2)CC1`, the B-score was -0.906. Consider `COC(=O)c1ccc(Sc2ccc(F)cc2)c(N)c1`, for which the B-score was -2.9. With `Cc1ccc(C)n1C(Cc1ccccc1)C(=O)O` (stereo not drawn) the figure was 1.91; with `C=C(C)COc1ccc(-c2n[nH]c(C)c2-c2ccccc2OC)c(O)c1`, -1.28; with `CCN(CC)CCC(c1cc(OC)c(OC)c(OC)c1)c1c(OC)cc(OC)c2c(-c3ccccc3)cc(=O)oc12` (stereo not drawn), -1.5.

For `NC(=O)[C@H]1CC2(CC(c3cccc(NC(=O)[C@H]4CCC(=O)N4)c3)=NO2)CN1C(=O)c1ccccc1C(=O)c1ccccc1` (stereo partly drawn), the B-score is -0.157. The result for `N#CC1=C(N)Oc2c(sc3ccccc23)C1c1ccco1` (stereo not drawn) reads -4.64 (active); that for `N#CC1=C(N)N(c2ccc(F)cc2)C(=O)C1`, -0.201. Consider `Cc1cc2ncn(CCCCOc3ccccc3)c2cc1C`, for which the B-score is -4.34 (active). The result for `Cc1onc(-c2c(Cl)cccc2Cl)c1C(=O)c1c[nH]c(C(=O)NC2CC2)c1` reads 0.359; that for `Cc1nc(SCC(=O)c2ccccc2)c([N+](=O)[O-])[nH]1`, 0.184; that for `CCOc1ccc2nc(N3CCCN(C(=O)Nc4ccccc4C)CC3)c(C#N)cc2c1`, -4.45 (active). With `CCC1(CC)Cc2ccccc2-c2nc3ccccc3c(=O)n21` the figure was -0.963; with `CC(=O)c1ccc(Cc2ncc(C(F)(F)F)cc2Cl)s1`, -0.288.
